Test [1] is described as follows: antimalarial activity against Dd2 strain (AID 2302;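 active = growth inhibition above 50% at the single 2 µM test dose, taken to imply half-maximal potency below 2 µM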;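 also: 0% = DMSO untreated growth and 100% = chloroquine plus artemisinin killed control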). The following applies: P. falciparum Dd2 in RBCs, LDH growth readout, 72 h; at 2 µM; stronger effect = higher value.
Test [2] in a line: HepG2 cytotoxicity, primary screen, cytotoxicity control for P. falciparum antimalarial project, cell-based, ATP luminescence (AID 2303;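 active = inhibition above 50%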;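 also: 0% = DMSO wells and 100% = digitonin-killed cells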). The following applies: HepG2 viability, 24-48 h, at 10 µM, stronger effect = higher value.
In test [3] the target is L-lactate dehydrogenase (Plasmodium falciparum (isolate CDC / Honduras)) (UniProt Q27743). Briefly: PfLDH activity inhibition – cell lysate, 3D7 strain, counter-screen for P. falciparum growth inhibition project (AID 2304).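 Also: 0% = vehicle and 100% = reference inhibitor.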 Conditions: P. falciparum 3D7 crude extract, LDH APAD/NBT absorbance; at 2 µM; stronger effect = higher value. In general terms: The purpose of a counterscreen is to sort out artefacts and off-target activity.

Test [4] can be described thus: inhibition of 3D7 malaria parasite growth – strain 3D7 (AID 2306).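 Also: 0% = DMSO wells and 100% = chloroquine plus artemisinin control wells.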 Conditions: P. falciparum 3D7 erythrocytic growth, LDH absorbance, 72 h; at 2 µM; stronger effect = higher value.
Test [5] addresses Calcium-dependent protein kinase 1 (Plasmodium falciparum (isolate 3D7)) (UniProt P62344). Briefly: PfCDPK1 kinase inhibitors, biochemical, TCAMS library (AID 1159585; cut-off not given, nearly all actives have IC50 up to about 0.98 µM;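 also: inhibitors leave more ATP so luminescence rises with inhibition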). Conditions: recombinant PfCDPK1, Kinase-Glo ATP depletion luminescence. In general terms: Kinase-Glo measures the ATP left after a reaction by luminescence.
Test [6] concerns the target Plasmodium falciparum protein kinase 6 (PK6, PF3D7_1337100) (UniProt Q8IDW1). Put plainly: PfPK6 kinase inhibitors, biochemical, TCAMS library (AID 1159586). Conditions: recombinant PfPK6, Kinase-Glo ATP depletion luminescence.
Test [7] deals with Protein kinase 7 (PK7), Plasmodium falciparum 3D7 (PF3D7_0213400) (UniProt Q7YTF7). Briefly: inhibition of Plasmodium PK7 catalytic activity – biochemical, TCAMS antimalarial set, Kinase-Glo luminescence (AID 1159587). The following applies: recombinant PfPK7, Kinase-Glo ATP depletion luminescence.
The target of test [8] is Calcium-dependent protein kinase 4 (Plasmodium falciparum (isolate 3D7)) (UniProt Q8IBS5). Put plainly: PfCDPK4 kinase inhibitors, biochemical, TCAMS library (AID 1159588; cut-off not given, nearly all actives have IC50 up to about 0.91 µM). Conditions: recombinant PfCDPK4, Kinase-Glo ATP depletion luminescence.

Unmarked numbers belong to inactive results. For some of these results: Results with a measured potency or affinity are listed apart. The source made the active and inactive calls. Unless noted, no rule for the calls is given here.

Chain of Plasmodium falciparum protein kinase 6 (PK6, PF3D7_1337100) (Q8IDW1 1-305): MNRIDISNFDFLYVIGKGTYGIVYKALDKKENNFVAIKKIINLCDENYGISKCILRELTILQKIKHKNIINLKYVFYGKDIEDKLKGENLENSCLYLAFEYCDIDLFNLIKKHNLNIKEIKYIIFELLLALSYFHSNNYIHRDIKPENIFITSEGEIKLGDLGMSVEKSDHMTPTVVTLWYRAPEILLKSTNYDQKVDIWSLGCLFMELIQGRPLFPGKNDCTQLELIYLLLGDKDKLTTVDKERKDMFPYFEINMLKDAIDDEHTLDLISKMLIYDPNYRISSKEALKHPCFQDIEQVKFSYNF
Chain of Calcium-dependent protein kinase 4 (Plasmodium falciparum (isolate 3D7)) (Q8IBS5 whole entry, looked up): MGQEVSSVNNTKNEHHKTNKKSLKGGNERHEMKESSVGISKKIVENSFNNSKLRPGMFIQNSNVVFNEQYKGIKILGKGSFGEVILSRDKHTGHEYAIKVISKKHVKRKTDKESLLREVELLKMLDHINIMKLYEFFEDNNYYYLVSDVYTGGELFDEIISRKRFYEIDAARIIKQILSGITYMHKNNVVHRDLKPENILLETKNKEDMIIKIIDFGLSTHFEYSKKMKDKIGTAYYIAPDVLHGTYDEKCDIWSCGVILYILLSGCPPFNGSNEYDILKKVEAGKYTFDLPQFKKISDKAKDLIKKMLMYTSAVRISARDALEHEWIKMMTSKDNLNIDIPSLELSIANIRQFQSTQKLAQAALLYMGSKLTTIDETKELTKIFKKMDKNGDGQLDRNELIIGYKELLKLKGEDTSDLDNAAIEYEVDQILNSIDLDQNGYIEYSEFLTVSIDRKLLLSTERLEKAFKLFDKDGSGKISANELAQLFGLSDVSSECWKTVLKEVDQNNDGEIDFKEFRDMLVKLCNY
Chain of L-lactate dehydrogenase (Plasmodium falciparum (isolate CDC / Honduras)) (Q27743 whole entry, looked up): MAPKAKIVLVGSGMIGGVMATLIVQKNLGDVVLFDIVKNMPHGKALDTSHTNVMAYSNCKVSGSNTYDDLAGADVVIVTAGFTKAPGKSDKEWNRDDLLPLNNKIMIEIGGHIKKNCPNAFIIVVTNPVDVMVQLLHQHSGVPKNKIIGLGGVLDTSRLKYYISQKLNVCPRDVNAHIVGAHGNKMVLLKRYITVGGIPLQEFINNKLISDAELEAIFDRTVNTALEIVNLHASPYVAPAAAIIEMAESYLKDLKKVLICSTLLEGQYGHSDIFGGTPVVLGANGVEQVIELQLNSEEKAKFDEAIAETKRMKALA
Chain of Calcium-dependent protein kinase 1 (Plasmodium falciparum (isolate 3D7)) (P62344 whole entry, looked up): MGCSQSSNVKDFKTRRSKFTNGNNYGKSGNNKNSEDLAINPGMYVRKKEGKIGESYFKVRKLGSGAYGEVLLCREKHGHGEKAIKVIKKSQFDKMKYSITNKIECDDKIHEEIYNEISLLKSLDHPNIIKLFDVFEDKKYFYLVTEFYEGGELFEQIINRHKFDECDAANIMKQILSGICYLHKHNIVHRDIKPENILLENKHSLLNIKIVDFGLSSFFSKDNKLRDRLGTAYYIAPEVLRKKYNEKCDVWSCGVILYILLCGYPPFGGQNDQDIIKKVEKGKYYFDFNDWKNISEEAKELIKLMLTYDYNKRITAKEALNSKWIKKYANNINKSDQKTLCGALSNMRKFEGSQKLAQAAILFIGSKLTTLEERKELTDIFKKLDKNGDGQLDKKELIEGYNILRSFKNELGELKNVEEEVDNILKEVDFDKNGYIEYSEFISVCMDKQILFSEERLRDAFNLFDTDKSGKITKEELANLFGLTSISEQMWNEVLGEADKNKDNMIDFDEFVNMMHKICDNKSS
Chain of Protein kinase 7 (PK7), Plasmodium falciparum 3D7 (PF3D7_0213400) (Q7YTF7 1-343): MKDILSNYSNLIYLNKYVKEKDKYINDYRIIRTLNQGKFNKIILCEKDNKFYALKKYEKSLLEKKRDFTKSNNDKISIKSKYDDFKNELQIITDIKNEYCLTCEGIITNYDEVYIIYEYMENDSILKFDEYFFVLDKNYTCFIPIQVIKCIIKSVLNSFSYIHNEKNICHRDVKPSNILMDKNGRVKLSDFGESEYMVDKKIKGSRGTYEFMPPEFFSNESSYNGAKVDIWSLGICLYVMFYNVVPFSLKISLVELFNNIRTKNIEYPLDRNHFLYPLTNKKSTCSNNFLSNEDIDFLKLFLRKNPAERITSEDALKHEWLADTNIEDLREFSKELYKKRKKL

As a reminder, the inhibition is the relative decrease from the control value, in per cent. As to `C=C[C@]1(C)C[C@@H](OC(=O)c2cncn(COC)c2=O)[C@]2(C)[C@H](C)CC[C@]3(CCC(=O)[C@H]32)[C@@H](C)[C@@H]1O`, the growth inhibition in test [1] is 7%; in test [4] it was 96% (active). The inhibition in test [2] and in test [3] was -1% throughout. For the same molecule, the result in test [5], in test [6], in test [7] and in test [8] was inactive.
Take `O=c1[nH]c2c(cc1CNC1CCCCC1)c(-c1ccc(F)cc1)nn2-c1ccccc1`: the growth inhibition in test [1] is 88% (active); in test [4], 99% (active). Besides, the values for the inhibition in test [2] and in test [3] were 8% and 6%, respectively. Besides, the outcome in test [5], in test [6], in test [7] and in test [8] was inactive.
On to `Cc1cc(NC(=O)c2ccco2)ccc1OC1CCN(Cc2ccc(F)cc2)C1` (stereo not given), for which the growth inhibition in test [1] was 92% (active); in test [4], 96% (active). Also, the inhibition in test [2] and in test [3] was 5% in each case. Further, the result in test [5], in test [6], in test [7] and in test [8] was inactive.
On to `COc1ccc(-c2ccc(NC(=O)c3ccc(C#N)cc3)cc2)cc1CN1CCN(C)CC1`, for which the growth inhibition was 49% in test [1] and 93% (active) in test [4]. Also, the inhibition is 21% in test [2] and 1% in test [3]. The outcome in test [5], in test [6], in test [7] and in test [8] was inactive.
For `CCCC(=O)c1cnc2c(I)cccc2c1Nc1ccccc1C`, the growth inhibition in test [1] is 26%; in test [4], 90% (active). Besides, the inhibition in test [2] was 7%; in test [3], 4%. The outcome in test [5], in test [6], in test [7] and in test [8] was inactive.
Regarding `COc1ccc2nccc([C@@H](O)CN3CCC(NCc4[nH]c5ccccc5c4F)CC3)c2c1`, the growth inhibition in test [1] was 61% (active); in test [4], 102% (active). Besides, the inhibition in test [2] is 19%; in test [3] it was 3%. Moreover, the result in test [5], in test [6], in test [7] and in test [8] was inactive.
As for `CCCNCc1ccc(-c2ccc(CN(CCOC)C(=O)[C@H]3CCCO3)cc2)nc1`, the growth inhibition in test [1] is 6%; in test [4], 98% (active). Further, the values for the inhibition in test [2] and in test [3] were 1% and -3%, respectively. The outcome in test [5], in test [6], in test [7] and in test [8] was inactive.
As for `CCn1ncc(Cl)c1CN(C)S(=O)(=O)c1ccc2ccccc2c1`, the growth inhibition in test [1] was 91% (active); in test [4] it was 101% (active). The inhibition in test [2] was 16%; in test [3], -2%. The result in test [5], in test [6], in test [7] and in test [8] was inactive.
Take `CC1(C)N=C(N)NC(NOCc2ccc(Cl)c(Cl)c2)=N1`: the figures for the growth inhibition in test [1] and in test [4] were 27% and 96% (active), respectively. In addition, the inhibition in test [2] is 5%; in test [3] it was 2%. Further, the outcome in test [5], in test [6], in test [7] and in test [8] was inactive.
For `Cc1nc(-c2cccc(Nc3nccc(NCC(O)c4cccc(F)c4)n3)c2)cs1` (stereo not given), the results for the growth inhibition in test [1] and in test [4] were 59% (active) and 98% (active), respectively. For the same molecule, the values for the inhibition in test [2] and in test [3] were 39% and 1%, respectively. The outcome in test [5], in test [6], in test [7] and in test [8] was inactive.
As for `CCC(NC(=O)c1ccccc1NC(=O)c1ccc(C)cc1)C(=O)OC` (stereo not given), the results for the growth inhibition in test [1] and in test [4] were 86% (active) and 95% (active), respectively. Besides, the results for the inhibition in test [2] and in test [3] were -4% and 3%, respectively. The result in test [5], in test [6], in test [7] and in test [8] was inactive.
Take `C=CCc1cc(SC)ccc1Oc1ccc(N)cc1`: the growth inhibition in test [1] is 2%; in test [4], 96% (active). Moreover, the values for the inhibition in test [2] and in test [3] were 12% and 4%, respectively. Further, the result in test [5], in test [6], in test [7] and in test [8] was inactive.
Regarding `COc1ccc(-c2nc(NC(=O)CSc3ccc([N+](=O)[O-])cc3)sc2C)cc1`, the values for the growth inhibition in test [1] and in test [4] were 100% (active) and 101% (active), respectively. The inhibition in test [2] was -6%; in test [3], -1%. Further, the outcome in test [5], in test [6], in test [7] and in test [8] was inactive.
With `NC(Cc1ccc(Cl)cc1)=NCCN1CCCCCC1`, the growth inhibition in test [1] is 94% (active); in test [4] it was 93% (active). Besides, the inhibition in test [2] is -8%; in test [3], -2%. For the same molecule, the outcome in test [5], in test [6], in test [7] and in test [8] was inactive.
In the case of `CCOc1cc(C(C)C)ccc1N1CCN(CCCCNC(=O)c2ccc(NC(=O)c3ccc(Cl)cc3)cc2)CC1`, the growth inhibition in test [1] was 97% (active); in test [4], 101% (active). The inhibition in test [2] is 28%; in test [3], 4%. The outcome in test [5], in test [6], in test [7] and in test [8] was inactive.
Turning to `C=CCN(c1ccc(OC)cc1)S(=O)(=O)c1ccc(Cl)c(C(=O)Nc2cccc(C#N)c2)c1`, the growth inhibition in test [1] is 73% (active); in test [4] it was 96% (active). The inhibition in test [2] and in test [3] was 6% each time. For the same molecule, the result in test [5], in test [6], in test [7] and in test [8] was inactive.
`C=CCN(c1nc(NC)nc(NCc2c(OC)cccc2OC)n1)C1CCCC1`: the growth inhibition in test [1] is 70% (active); in test [4], 85% (active). Moreover, the inhibition in test [2] is 18%; in test [3], -3%. Also, the outcome in test [5], in test [6], in test [7] and in test [8] was inactive.
In the case of `CN(C)C=Nc1ccc(OCCCCCCOc2ccc(N=CN(C)C)cc2)cc1`, the growth inhibition is 94% (active) in test [1] and 101% (active) in test [4]. The values for the inhibition in test [2] and in test [3] were 26% and 6%, respectively. Further, the outcome in test [5], in test [6], in test [7] and in test [8] was inactive.
Regarding `Cc1cc(N2CCCC2)nc(Nc2ccc(NC(=O)C(C)Oc3ccccc3)cc2)n1` (stereo not given), the growth inhibition was 58% (active) in test [1] and 101% (active) in test [4]. The inhibition in test [2] is 42%; in test [3] it was -1%. For the same molecule, the outcome in test [5], in test [6], in test [7] and in test [8] was inactive.
In the case of `Oc1ccc2ccccc2c1CNCC1CCCCC1`, the figures for the growth inhibition in test [1] and in test [4] were 93% (active) and 98% (active), respectively. Besides, the inhibition is -12% in test [2] and -5% in test [3]. Further, the result in test [5], in test [6], in test [7] and in test [8] was inactive.

The values are drawn from PubChem BioAssay.
